From PubChem BioAssay (EPA / NIEHS) come the findings set out here.

Several values for one entry are separate records, joined by “and”; a condition that tells them apart may be missing. Equal values may be shown once. Results filed as inconclusive are left out. Where a structure was tested more than once in an assay, its records may differ in their call. Activity calls are given as the source filed them. How the source made its calls, unless noted: active means hit-call score of the fitted dose curve at least 0.9, where 1 is the maximum; inactive means score below 0.9.

Test [1] is described as follows: CCTE_Mundy_HCI_Cortical_NOG_BPCount: CCTE's Neurite Outgrowth Assay in rat cortical cells for Branch Point Count, Mundy Lab (AID 2284237).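 On AC50: branch points counted about two days after chemical exposure.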 In outline:
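Measured 50.33 h after dosing, this morphology endpoint uses rat primary cortical cultures labelled for betaIII-tubulin. Branch points are quantified by high-content imaging, with DMSO as negative control and baseline.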

Read-out in test [2]: Collagen I, COL1A1 (gene 1277)
The test is described as follows: BSK_MyoF_CollagenI: BioMAP Diversity Plus: MyoF Assay for Collagen I Biomarker Activity (AID 2284238). Conditions: primary human lung fibroblasts. In outline:
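Primary human lung fibroblasts (MyoF system) treated 24 h; Collagen I quantified by ELISA and fitted in positive direction against DMSO. Parallel SRB total-protein staining assessed overt cytotoxicity.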

Read-out in test [3]: Collagen III, COL3A1 (gene 1281)
The test is described as follows: BSK_MyoF_CollagenIII: BioMAP Diversity Plus: MyoF Assay for Collagen III Biomarker Activity (AID 2284239). To be noted: primary human lung fibroblasts. In outline:
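Primary human lung fibroblasts (BioMAP MyoF system) exposed 24 h. Collagen III measured by ELISA; positive-direction fit relative to DMSO.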

Test [4] is described as follows: CCTE_Mundy_HCI_hNP1_Casp3_7: CCTE's Caspase-Glo 3/7 Assay in human neuroprogenitor cells for Apoptosis, Mundy Lab (AID 2284240). In outline: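 Luminescent caspase-3/7 readout, 26.5 h post-dose, in human neural progenitor cells from WA09 embryonic stem cells. Cells grew 40–44 h at 37 °C, 5% CO2 before chemical addition. Activity analysed as signal increase over DMSO baseline.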

Test [5] is described as follows: CCTE_Mundy_HCI_hNP1_CellTiter: CCTE's Cell Titer-Glo 2 Assay in human neuroprogenitor cells for Viability, Mundy Lab (AID 2284241; active means hit-call score of the fitted dose curve at least 0.9, where 1 is the maximum;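 on AC50: a hit is a drop in ATP luminescence versus DMSO meaning reduced viability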). In outline:
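Viability read as luminescent ATP content (CellTiter-Glo, 30 min room temperature) twenty-four hours after dosing, relative to DMSO. Cells: WA09-derived hNP1 neuroprogenitors on poly-L-ornithine/laminin, plated 40 to 44 hours before chemical.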

Test [6] in a line: CCTE_Mundy_HCI_Cortical_Synap_Neur_Matur_NeuronCount: CCTE's Synaptogenesis and Neurite Maturation Assay in rat cortical cells for Neuron Count, Mundy Lab (AID 2284242; active means hit-call score of the fitted dose curve at least 0.9, where 1 is the maximum;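 on AC50: hits reduce neuron count versus DMSO baseline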). In outline:
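Neuron counts come from automated high-content imaging of Hoechst nuclei and MAP2/synaptophysin immunostaining at DIV 12, with loss of signal judged against DMSO. Cultures of rat cortical cells had glial growth arrested by AraC at DIV 5; chemical exposure began DIV 7.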

Read-out in test [7]: Interleukin 17F (IL17F), IL17F (gene 112744)
The test can be described thus: BSK_BT_xIL17F: BioMAP Diversity Plus: BT Assay for Interleukin 17F (IL17F) Biomarker Activity (AID 2284243). Conditions: primary human B cells with PBMC. In outline: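 Human PBMC co-cultured with B cells, compound exposure 24 h; secreted IL-17F quantified by Luminex xMAP, referenced to DMSO control. PBMC viability measured in parallel by Alamar Blue reduction.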

Read-out in test [8]: Actin alpha 1 (ACTA1), ACTA1 (gene 58)
The test can be described thus: BSK_MyoF_ACTA1: BioMAP Diversity Plus: MyoF Assay for Actin alpha 1 (ACTA1) Biomarker Activity (AID 2284244). To be noted: primary human lung fibroblasts. In outline: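 alpha-SMA levels read by ELISA against DMSO baseline, 24 h post-dose, in primary human lung fibroblasts. Parallel cultures stained with 0.1% SRB after 10% TCA fixation (560 nm) to flag overt cytotoxicity.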

Read-out in test [9]: Interleukin 2 (IL2), IL2 (gene 3558)
The test can be described thus: BSK_BT_xIL2: BioMAP Diversity Plus: BT Assay for Interleukin 2 (IL2) Biomarker Activity (AID 2284245). Conditions: primary human B cells with PBMC. In outline:
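Secreted IL-2 was read by Luminex xMAP from B cells co-cultured with PBMC (human primary) 24 h post-dosing; activity was analysed as gain of signal relative to DMSO vehicle.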

Read-out in test [10]: Basic fibroblast growth factor (bFGF), FGF2 (gene 2247)
The test is described as follows: BSK_MyoF_bFGF: BioMAP Diversity Plus: MyoF Assay for Basic fibroblast growth factor (bFGF) Biomarker Activity (AID 2284246). To be noted: primary human lung fibroblasts. In outline: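 bFGF was measured by ELISA in primary human lung fibroblasts 24 h after chemical addition. Signal was analysed as positive-direction change relative to DMSO baseline.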

Read-out in test [11]: Collagen IV, COL4A1 (gene 1282)
The test can be described thus: BSK_MyoF_CollagenIV: BioMAP Diversity Plus: MyoF Assay for Collagen IV Biomarker Activity (AID 2284247). Conditions: primary human lung fibroblasts. In outline:
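Collagen IV quantified by ELISA in human lung fibroblast cultures 24 h after chemical treatment, with DMSO as baseline. Parallel SRB staining (0.1% SRB after TCA fixation, 560 nm) flags overt cytotoxicity.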

Read-out in test [12]: Monokine induced gamma interferon (MIG), CXCL9 (gene 4283)
The test is described as follows: BSK_KF3CT_MIG: BioMAP Diversity Plus: KF3CT Assay for Monokine induced gamma interferon (MIG) Biomarker Activity (AID 2284248). Conditions: primary human keratinocytes with fibroblasts. In outline: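 Human keratinocyte–foreskin fibroblast co-culture; MIG measured by ELISA 24 h after chemical dosing, fitted upward versus DMSO. Cytotoxicity was assessed in parallel cultures by SRB total-protein staining read at 560 nm.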

Read-out in test [13]: Vascular cell adhesion molecule 1 (VCAM1), VCAM1 (gene 7412)
The test is described as follows: BSK_BF4T_VCAM1: BioMAP Diversity Plus: BF4T Assay for Vascular cell adhesion molecule 1 (VCAM1) Biomarker Activity (AID 2284249). Conditions: primary human bronchial epithelial cells with fibroblasts. In outline:
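Cell-surface VCAM-1 quantified by ELISA after 24 h chemical exposure of human bronchial epithelial/dermal fibroblast co-cultures, with SRB staining in parallel wells for cytotoxicity; DMSO baseline, positive-direction fitting.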

Read-out in test [14]: Collagen I, COL1A1 (gene 1277)
The test is described as follows: BSK_hDFCGF_CollagenI: BioMAP Diversity Plus: hDFCGF Assay for Collagen I Biomarker Activity (AID 2284250). To be noted: primary human foreskin fibroblasts. In outline:
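Collagen I quantified by ELISA 24 h after chemical dosing of human dermal fibroblast primary cells, with parallel SRB staining (0.1%, TCA-fixed, 560 nm) for overt cytotoxicity.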

Read-out in test [15]: Interferon-inducible T-cell alpha chemoattractant (ITAC), CXCL11 (gene 6373)
The test can be described thus: BSK_hDFCGF_ITAC: BioMAP Diversity Plus: hDFCGF Assay for Interferon-inducible T-cell alpha chemoattractant (ITAC) Biomarker Activity (AID 2284251). To be noted: primary human foreskin fibroblasts. In outline:
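Measured by ELISA, the chemokine level serves as the endpoint in human skin fibroblast primary cultures 24 h after compound addition. Increases relative to DMSO-treated wells define activity.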

Read-out in test [16]: Plasminogen activator inhibitor-1 (PAI1), SERPINE1 (gene 5054)
The test is described as follows: BSK_KF3CT_PAI1: BioMAP Diversity Plus: KF3CT Assay for Plasminogen activator inhibitor-1 (PAI1) Biomarker Activity (AID 2284252). Conditions: primary human keratinocytes with fibroblasts. In outline: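 PAI-1 levels quantified by ELISA after 24 h compound exposure of primary human skin keratinocytes co-cultured with fibroblasts. Activity is the gain relative to DMSO; cytotoxicity tracked in parallel cultures via SRB staining.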

Read-out in test [17]: Monocyte Chemoattractant Protein-1 (MCP1), CCL2 (gene 6347)
The test can be described thus: BSK_IMphg_MCP1: BioMAP Diversity Plus: IMphg Assay for Monocyte Chemoattractant Protein-1 (MCP1) Biomarker Activity (AID 2284253). To be noted: primary human endothelial cells with macrophages. In outline: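 ELISA readout of MCP-1 at 24 hours in IMphg co-cultures of venular endothelial cells and macrophages, normalised to DMSO; parallel cultures stained with sulforhodamine B for overt cytotoxicity.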

Read-out in test [18]: Interleukin-8 (IL8), CXCL8 (gene 3576)
The test can be described thus: BSK_KF3CT_IL8: BioMAP Diversity Plus: KF3CT Assay for Interleukin-8 (IL8) Biomarker Activity (AID 2284254). Conditions: primary human keratinocytes with fibroblasts. In outline: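 Human keratinocyte/foreskin fibroblast co-culture dosed 24 h; IL-8 measured by ELISA relative to DMSO. Parallel cultures stained with SRB for total protein to flag cytotoxicity.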

Read-out in test [19]: Macrophage Inflammatory Protein-1 Alpha (MIP1a), CCL3 (gene 6348)
The test can be described thus: BSK_IMphg_MIP1a: BioMAP Diversity Plus: IMphg Assay for Macrophage Inflammatory Protein-1 Alpha (MIP1a) Biomarker Activity (AID 2284255). To be noted: primary human endothelial cells with macrophages. In outline: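 MIP-1a protein levels were quantified by ELISA after 24 h treatment of human endothelial cell–macrophage co-cultures, compared with DMSO. Parallel cultures were fixed with TCA and stained with 0.1% SRB to gauge overt cytotoxicity.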

Read-out in test [20]: Plasminogen activator inhibitor-1 (PAI1), SERPINE1 (gene 5054)
The test is described as follows: BSK_MyoF_PAI1: BioMAP Diversity Plus: MyoF Assay for Plasminogen activator inhibitor-1 (PAI1) Biomarker Activity (AID 2284256).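 Further: PAI-1 read 24 h after compound addition.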 To be noted: primary human lung fibroblasts. In outline: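 Primary human lung fibroblasts treated with chemical for 24 h; PAI-1 levels quantified by ELISA relative to DMSO. Cytotoxicity was assessed in parallel cultures by SRB total-protein staining (0.1% SRB after 10% TCA fixation, 560 nm).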

For `O=S(=O)(O)C(F)(F)C(F)(F)C(F)(F)C(F)(F)C(F)(F)C(F)(F)C(F)(F)C(F)(F)F`, the compound was classed as inactive in test [1], in [2], in [3], in [4], in test [5] and in test [6]. In addition, the outcome in [7], in [8], in test [9], in test [10], in test [11] and in [12] was inactive. Besides, the outcome in [13], in test [14], in test [15], in test [17], in test [18] and in test [19] was inactive. In addition, in test [20], the outcome was inactive. The concentration at half-maximal activity (AC50) (commonly the concentration at which the activity in the assay is half-maximal) in test [15] was 30 µM (active) and 38.1 µM (active); in test [16] it was 24.4 µM (active) [middle of 4 runs].

For `CCC(C)(C)C(=O)OC1=C(c2ccc(Cl)cc2Cl)C(=O)OC12CCCCC2`, the outcome in test [1], in test [4], in test [5] and in [6] was inactive.

Regarding `CNC(=O)CSP(=S)(OC)OC`, the result in [1], in test [4], in test [5] and in test [6] was inactive. Further, the AC50 in [6] was 50 µM (active).

On to `CC(C)N(C(=O)COc1nnc(C(F)(F)F)s1)c1ccc(F)cc1`, for which the compound was called inactive in [1], in test [4] and in test [5].

With `CC1(C)C(C=C(Cl)Cl)C1C(=O)OC(C#N)c1ccc(F)c(Oc2ccccc2)c1` (centres undefined), the values for the AC50 in test [1], in [4] and in test [6] were 63.1 µM (active), 31.3 µM (active) and 49.9 µM (active), respectively. For the same compound, the compound was classed as inactive in [1], in [4] and in test [5].

Consider `CC1(c2ccc(Oc3ccccc3)cc2)OC(=O)N(Nc2ccccc2)C1=O` (centres undefined), for which the AC50 is 50 µM (active) in test [1], 10.9 µM (active) in [5] and 10.9 µM (active) in test [6]. For the same compound, the compound was called inactive in test [4].

With `O=[N+]([O-])/N=C1\NCCN1Cc1ccc(Cl)nc1`, the call in [1], in test [4] and in test [5] was inactive.

Take `O=S1OCC2C(CO1)C1(Cl)C(Cl)=C(Cl)C2(Cl)C1(Cl)Cl` (centres undefined): the AC50 in [1] was 21.4 µM (active); in test [4], 19.4 µM (active); in test [5] it was 12 µM (active); in test [6], 22.5 µM (active).

Turning to `COP(=S)(OC)Oc1ccc([N+](=O)[O-])cc1`, the AC50 was 23.2 µM (active) in [1] and 22.1 µM (active) in test [6]. Moreover, the result in test [4] and in [5] was inactive.
